Data from PubChem BioAssay.
Calls of active or inactive are those of the source.

Columns and labels:
[1] = binders of probe aFSTL3 on microarray, primary screen, stem cell growth factor project, biochemical, small-molecule microarray, fluorescence 635/667 (AID 1064); details: higher = more signal;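 note: measures binding of the biotinylated anti-FSTL3 antibody to printed compounds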
[2] = binders from COS7 lysate, DM2A8 probe, primary screen, torsin A project, cell lysate, small-molecule microarray, fluorescence 635/667 (AID 1065); details: higher = more signal, COS7 lysate expressing mutant human TOR1A
[3] = binders of probe aFGF2 on microarray, primary screen, stem cell growth factor project, biochemical, small-molecule microarray, fluorescence 635/667 (AID 1067); details: higher = more signal;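 note: measures binding of biotinylated aFGF2 protein to printed compounds on slides; z-score merges feature fluorescence and signal-to-noise across triplicate slides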
[4] = binders of probe aFGF10 on microarray, primary screen, stem cell growth factor project, biochemical, small-molecule microarray, fluorescence 635/667 (AID 1071); details: higher = more signal;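 note: score merges 667 nm spot intensity and signal to noise from triplicate slides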
[5] = target: Neurogenic locus notch homolog protein 2 (Homo sapiens) (UniProt Q04721); experiment: Notch2 binders on small-molecule microarrays, primary screen, biochemical, small-molecule microarray, 635 nm fluorescence, stem cell growth factors (AID 1073); details: Notch2 binding, higher = more signal
[6] = target: Pro-neuregulin-1, membrane-bound isoform (Homo sapiens) (UniProt Q02297); experiment: NRG1 binders on small-molecule microarrays, primary screen, psychiatric disease protein project, biochemical, small-molecule microarray, fluorescence 635/667 (AID 1075); details: NRG1 binding, 635 nm fluorescence, higher = more signal;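 note: score combines 667 nm spot fluorescence with signal to noise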
[7] = test system: Neuregulin-1 EGF-like domain; experiment: binders of neuregulin-1 EGF-like domain, primary screen, biochemical, small-molecule microarray, 635 nm fluorescence (AID 1081); details: small-molecule microarray binding, higher = more signal;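 note: binding of the protein to compounds printed on small-molecule microarray slides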
[8] = FRG1 promoter luciferase signal modulators, primary screen, FRG1 inhibition for FSHD, cell-based, C2C12 myotubes, firefly/Renilla luciferase, luminescence (AID 1084); details: higher = more signal, called active from +8 up or from −8 down
[9] = binders of probe aFST on microarray, primary screen, stem cell growth factor project, biochemical, small-molecule microarray, fluorescence 635/667 (AID 1086); details: higher = more signal;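 note: score merges 667 nm fluorescence with signal-to-noise of each printed compound spot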
[10] = binders of probe aHhip on microarray, primary screen, stem cell growth factor project, biochemical, small-molecule microarray, fluorescence 635/667 (AID 1087); details: higher = more signal;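 note: score merges spot fluorescence at 667nm with spot signal to noise ratio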
[11] = test system: PRMT1 (protein arginine N-methyltransferase 1); experiment: PRMT1 binders on small-molecule microarrays, primary screen, biochemical, small-molecule microarray, 635 nm fluorescence (AID 1088); details: small-molecule microarray binding, higher = more signal;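 note: binding of Prmt1 protein to compounds spotted on small-molecule microarray slides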
[12] = yeast growth modulation, basal conditions, primary screen, YJM789 clinical isolate, OD600, 24 h (AID 1089);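 note: growth of clinical yeast isolate S. cerevisiae YJM 789 seeded 1000 cells per well; test concentration not given here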; details: S. cerevisiae YJM789 growth, higher = more signal, called active from +8 up or from −8 down
[13] = fission yeast growth modulation, primary screen, strain 972, OD600, 24 h, no modulator (AID 1090);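 note: basal condition with compound alone and no growth modifier present; test concentration not given here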; details: S. pombe 972 growth, higher = more signal, called active from +8 up or from −8 down
[14] = S. cerevisiae growth modulation with rapamycin, primary screen, strain BY4716, OD600, 96 h (AID 1091); details: higher = more signal, called active from +8 up or from −8 down; note: test concentration not given here
[15] = target: Torsin-1A-interacting protein 2 (Homo sapiens) (UniProt Q8NFQ8); experiment: LULL1 binders on small-molecule microarray, primary screen, cell lysate, human LULL1 lysate, 635/667 nm fluorescence (AID 1092); details: hLULL1 lysate binding, 635 nm fluorescence, higher = more signal;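 note: probe is lysate of COS7 cells overexpressing human LULL1; score merges per-feature 667 nm fluorescence with signal-to-noise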
[16] = E. coli growth modulation, two-sided OD650, primary screen, E. coli filamentation project, strain DRC41, 24 h (AID 1093); details: OD650, 24 h, higher = more signal, called active from +8 up or from −8 down;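 note: MC1000 strain lacking acrAB efflux and sulA so SOS filamentation is blocked; test concentration not given here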
[17] = small-molecule microarray binders of probe aLefty2, primary screen, biochemical, biotinylated probe, 635/667 nm fluorescence (AID 1094); details: higher = more signal;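 note: score merges spot fluorescence near 667 nm with spot signal-to-noise ratio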
[18] = test system: Noggin (protein binding on small-molecule microarray); experiment: Noggin binders on small-molecule microarray, primary screen, biochemical, 635/667 nm fluorescence (AID 1095); details: 635 nm fluorescence, higher = more signal;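 note: score merges 667 nm feature fluorescence with signal to noise over triplicate slides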
[19] = target: Neurogenic locus notch homolog protein 3 (Homo sapiens) (UniProt Q9UM47); experiment: NOTCH3 binders on small-molecule microarray, primary screen, biochemical, 635/667 nm fluorescence (AID 1096); details: NOTCH3 binding, 635 nm fluorescence, higher = more signal
[20] = small-molecule microarray binders of probe aEGFR, primary screen, biochemical, biotinylated probe, 635/667 nm fluorescence (AID 1097); details: higher = more signal;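 note: probe is a biotinylated anti-EGFR antibody binding compounds printed on slides; score combines fluorescence near 667 nm and signal to noise of each spot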

Sequence of Pro-neuregulin-1, membrane-bound isoform (Homo sapiens) (Q02297 whole entry, looked up, the tested form may be a part, canonical isoform): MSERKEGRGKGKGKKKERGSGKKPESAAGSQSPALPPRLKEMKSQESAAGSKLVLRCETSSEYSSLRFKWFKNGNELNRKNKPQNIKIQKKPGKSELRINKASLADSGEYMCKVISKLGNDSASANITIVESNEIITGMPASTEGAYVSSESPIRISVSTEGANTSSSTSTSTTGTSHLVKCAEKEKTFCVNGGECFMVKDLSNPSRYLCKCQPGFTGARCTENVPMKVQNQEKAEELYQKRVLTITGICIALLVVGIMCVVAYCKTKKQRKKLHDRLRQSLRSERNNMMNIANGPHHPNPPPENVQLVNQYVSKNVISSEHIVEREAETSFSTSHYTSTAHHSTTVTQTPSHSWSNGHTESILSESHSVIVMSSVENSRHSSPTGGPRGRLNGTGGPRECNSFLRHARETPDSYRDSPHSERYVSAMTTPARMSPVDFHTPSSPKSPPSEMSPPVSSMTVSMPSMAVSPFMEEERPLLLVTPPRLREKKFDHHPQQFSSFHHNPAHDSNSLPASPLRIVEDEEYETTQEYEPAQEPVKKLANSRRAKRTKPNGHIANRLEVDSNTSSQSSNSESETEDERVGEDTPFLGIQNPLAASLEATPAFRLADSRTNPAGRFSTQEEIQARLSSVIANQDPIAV
Sequence of Neurogenic locus notch homolog protein 3 (Homo sapiens) (Q9UM47 whole entry, looked up): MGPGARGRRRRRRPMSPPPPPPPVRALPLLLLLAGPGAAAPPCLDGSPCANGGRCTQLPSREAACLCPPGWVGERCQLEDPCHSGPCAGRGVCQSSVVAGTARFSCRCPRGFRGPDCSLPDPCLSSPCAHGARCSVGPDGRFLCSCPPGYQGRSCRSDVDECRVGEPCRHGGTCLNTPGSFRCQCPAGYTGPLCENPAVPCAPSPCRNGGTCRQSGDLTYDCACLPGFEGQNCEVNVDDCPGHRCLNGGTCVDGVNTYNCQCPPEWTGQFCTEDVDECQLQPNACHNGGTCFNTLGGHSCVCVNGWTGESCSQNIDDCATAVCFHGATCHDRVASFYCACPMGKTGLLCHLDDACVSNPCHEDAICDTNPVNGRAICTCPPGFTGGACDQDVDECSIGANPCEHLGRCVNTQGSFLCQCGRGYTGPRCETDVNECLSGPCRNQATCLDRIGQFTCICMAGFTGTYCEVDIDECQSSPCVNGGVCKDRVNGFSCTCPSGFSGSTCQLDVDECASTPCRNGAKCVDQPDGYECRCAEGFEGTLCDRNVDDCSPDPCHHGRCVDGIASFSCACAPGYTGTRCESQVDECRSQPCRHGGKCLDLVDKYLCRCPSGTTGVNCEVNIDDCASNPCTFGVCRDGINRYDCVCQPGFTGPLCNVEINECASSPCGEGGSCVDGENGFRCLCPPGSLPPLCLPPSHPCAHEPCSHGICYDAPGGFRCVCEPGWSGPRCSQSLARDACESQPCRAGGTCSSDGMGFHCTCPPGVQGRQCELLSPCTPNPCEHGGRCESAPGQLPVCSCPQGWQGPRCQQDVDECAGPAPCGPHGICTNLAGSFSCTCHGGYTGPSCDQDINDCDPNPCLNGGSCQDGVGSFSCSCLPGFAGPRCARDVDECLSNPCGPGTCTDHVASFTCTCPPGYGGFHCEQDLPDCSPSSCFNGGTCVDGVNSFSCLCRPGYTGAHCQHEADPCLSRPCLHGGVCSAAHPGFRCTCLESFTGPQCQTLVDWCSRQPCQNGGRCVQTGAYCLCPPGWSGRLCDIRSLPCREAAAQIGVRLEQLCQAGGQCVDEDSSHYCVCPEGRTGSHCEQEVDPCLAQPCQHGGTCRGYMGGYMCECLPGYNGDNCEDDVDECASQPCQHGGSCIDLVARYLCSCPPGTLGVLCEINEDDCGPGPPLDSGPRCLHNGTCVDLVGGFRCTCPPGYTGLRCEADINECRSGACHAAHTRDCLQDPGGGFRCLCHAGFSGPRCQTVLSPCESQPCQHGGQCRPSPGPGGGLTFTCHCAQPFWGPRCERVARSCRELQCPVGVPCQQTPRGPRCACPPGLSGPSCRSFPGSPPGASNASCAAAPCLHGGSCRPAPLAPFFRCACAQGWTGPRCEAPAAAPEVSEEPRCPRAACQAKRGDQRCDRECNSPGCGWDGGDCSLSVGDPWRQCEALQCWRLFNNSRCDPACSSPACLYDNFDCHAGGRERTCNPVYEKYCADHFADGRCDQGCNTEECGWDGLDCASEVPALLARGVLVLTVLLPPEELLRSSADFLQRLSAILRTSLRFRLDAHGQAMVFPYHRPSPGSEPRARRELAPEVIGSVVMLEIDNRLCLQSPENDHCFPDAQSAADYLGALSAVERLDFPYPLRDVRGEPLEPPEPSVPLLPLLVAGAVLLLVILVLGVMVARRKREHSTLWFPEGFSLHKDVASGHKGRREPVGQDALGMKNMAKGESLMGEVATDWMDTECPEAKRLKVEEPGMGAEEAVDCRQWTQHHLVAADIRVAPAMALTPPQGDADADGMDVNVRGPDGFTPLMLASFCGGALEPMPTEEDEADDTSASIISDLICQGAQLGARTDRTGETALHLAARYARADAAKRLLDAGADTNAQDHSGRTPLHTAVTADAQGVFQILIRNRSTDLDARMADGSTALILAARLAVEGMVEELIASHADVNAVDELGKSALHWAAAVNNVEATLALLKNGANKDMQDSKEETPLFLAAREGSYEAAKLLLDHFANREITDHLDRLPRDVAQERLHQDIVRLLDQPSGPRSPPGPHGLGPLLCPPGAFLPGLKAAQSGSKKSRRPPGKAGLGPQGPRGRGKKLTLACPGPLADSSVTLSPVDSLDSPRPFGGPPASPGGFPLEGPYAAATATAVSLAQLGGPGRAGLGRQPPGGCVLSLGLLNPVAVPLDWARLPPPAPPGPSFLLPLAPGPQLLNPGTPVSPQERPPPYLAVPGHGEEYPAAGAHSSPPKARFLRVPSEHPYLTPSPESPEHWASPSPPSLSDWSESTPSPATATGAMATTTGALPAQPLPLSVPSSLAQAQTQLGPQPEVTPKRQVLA
Sequence of Torsin-1A-interacting protein 2 (Homo sapiens) (Q8NFQ8 whole entry, looked up): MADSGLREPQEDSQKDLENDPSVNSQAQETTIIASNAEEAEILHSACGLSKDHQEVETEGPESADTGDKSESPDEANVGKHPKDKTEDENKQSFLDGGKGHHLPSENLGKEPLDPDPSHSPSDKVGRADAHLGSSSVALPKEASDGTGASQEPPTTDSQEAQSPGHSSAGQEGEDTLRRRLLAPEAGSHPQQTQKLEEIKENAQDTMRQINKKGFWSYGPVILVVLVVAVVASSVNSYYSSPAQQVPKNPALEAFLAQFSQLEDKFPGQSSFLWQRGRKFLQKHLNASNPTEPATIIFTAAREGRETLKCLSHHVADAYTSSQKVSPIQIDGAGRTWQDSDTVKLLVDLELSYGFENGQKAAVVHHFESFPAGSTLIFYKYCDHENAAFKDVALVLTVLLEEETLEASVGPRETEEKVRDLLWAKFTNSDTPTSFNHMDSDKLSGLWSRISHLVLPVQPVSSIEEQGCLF

SMILES | composite z-score [1] | composite z-score [2] | composite z-score [3] | composite z-score [4] | composite z-score [5] | composite z-score [6] | composite z-score [7] | z-score [8] | composite z-score [9] | composite z-score [10] | composite z-score [11] | z-score [12] | z-score [13] | z-score [14] | composite z-score [15] | z-score [16] | composite z-score [17] | composite z-score [18] | composite z-score [19] | composite z-score [20]
C=C[C@H](C)[C@H](OC(=O)Nc1ccc(OC)cc1)c1ccc(O)c2ccccc12 | 0.436 | -0.0826 | -0.121 | -0.148 | -0.714 | -0.322 | 0.957 | 3.63 (inactive) | -0.304 | -0.124 | -0.0544 | -25.3 (active) | -20.9 (active) | -3.05 (inactive) | 0.645 | 0.355 (inactive) | -0.151 | 0.585 | 0.0103 | -0.222
COCCOC(=O)N1C(=O)[C@@]2(c3cc(C#Cc4ccc(OC)cc4)ccc31)[C@H](C(N)=O)[C@H]1C(=O)O[C@H](c3ccccc3)[C@H](c3ccccc3)N1[C@@H]2c1ccc(O)cc1 | -0.39 | -0.343 | -0.167 | -0.206 | -1.64 | -0.55 | -0.297 | 0.961 (inactive) | -1.05 | -0.376 | -1.57 | -0.613 (inactive) | -0.0532 (inactive) | 0.333 (inactive) | -0.839 | 1.84 (inactive) | -0.264 | -2.13 | -1.35 | -0.627
O=S(=O)(NCCCO)c1ccc(Br)cc1 | -0.109 | 1.04 | -0.112 | 0.209 | 0.433 | 1.07 | 1.07 | -1.91 (inactive) | 0.14 | -0.226 | 0.607 | -1.72 (inactive) | -1.57 (inactive) | -0.531 (inactive) | 1.18 | 0.707 (inactive) | -0.18 | 0.355 | -0.271 | -0.0363
[N-]=[N+]=NCc1ccccc1[C@@H]1OC(c2ccc(OCCCO)cc2)=N[C@]1(Cc1ccccc1N=[N+]=[N-])C(N)=O | 0.209 | -0.523 | -0.156 | 0.385 | 1.66 | 2.08 | 1.27 | 0.722 (inactive) | 1.25 | -0.0994 | 1.55 | -0.0556 (inactive) | -1.33 (inactive) | -0.91 (inactive) | 3.29 | 0.43 (inactive) | 0.361 | 0.37 | 1.04 | 0.171
CC(C)CNC(=O)[C@@]1(C)c2ccccc2C(=O)N(C(C)C)[C@H]1c1ccc(CO)cc1 | 0.095 | -0.456 | -0.0803 | -0.435 | -1.78 | 0.0276 | -0.266 | 0.0705 (inactive) | -0.37 | 0.0424 | -1.32 | 0.0968 (inactive) | 0.481 (inactive) | 0.0297 (inactive) | 1.16 | -0.0935 (inactive) | 0.44 | -0.933 | -2.11 | 0.0744
CCCNC(=O)[C@@]1(C)c2ccccc2C(=O)N(Cc2ccc(OC(F)(F)F)cc2)[C@H]1c1ccc(CO)cc1 | 0.29 | -0.0811 | 0.015 | -0.387 | -0.321 | 1.2 | 1.3 | -3.98 (inactive) | -0.337 | 0.28 | 0.294 | -0.446 (inactive) | 0.242 (inactive) | -0.548 (inactive) | -0.416 | 0.922 (inactive) | 0.0241 | -0.432 | 0.13 | -0.18
C=C(C(=O)CC[C@@H](OC(=O)c1cccnc1)c1ccc(CO)o1)C(C)C | -0.35 | 0.328 | -0.019 | 0.715 | 0.29 | 1.08 | 0.592 | 0.305 (inactive) | 0.337 | 0.0373 | 1.54 | 0.813 (inactive) | -0.485 (inactive) | -0.0796 (inactive) | 1.97 | -0.601 (inactive) | -0.0415 | 1.53 | 1.14 | -0.0697
C=CCOC(=O)[C@H]1[C@@H]2C(=O)O[C@@H](c3ccccc3)[C@@H](c3ccccc3)N2[C@@H](c2ccc(OCCOC(=O)[C@H]3C[C@H]4C(=O)N[C@@H](CCCC[N+](C)(C)C)C(=O)N4[C@H]3c3ccc(O)cc3)cc2)[C@]12C(=O)Nc1ccccc12 | 0.104 | 0.154 | -0.1 | 0.276 | 0.193 | 0.06 | 1.09 | 0.131 (inactive) | 0.357 | -0.608 | -0.146 | -0.193 (inactive) | -2.55 (inactive) | -1.05 (inactive) | 1.68 | -0.405 (inactive) | 0.126 | 1.08 | 0.321 | -0.194
CO[C@H]1O[C@H](CO)[C@@H](OC(=O)Nc2ccc(C(F)(F)F)cc2)[C@H](OC(=O)Nc2ccccc2)[C@@H]1OC(=O)Nc1ccccc1 | -0.181 | -0.0087 | 0.113 | 0.392 | 1.29 | 0.781 | 0.879 | 5.33 (inactive) | 0.234 | -0.188 | 1.54 | 0.0975 (inactive) | 0.252 (inactive) | 0.168 (inactive) | 3.11 | -0.142 (inactive) | -0.0657 | 1.24 | 0.968 | -0.289
CN(C)CCCN1C(=O)[C@@]2(c3ccc([N+](=O)[O-])cc3)CC(=O)N(C3CCCCC3)[C@@H]2c2ccc(CO)cc21 | -0.363 | -0.0124 | -0.107 | 0.251 | 0.166 | -0.483 | -1.19 | 1.19 (inactive) | 0.161 | -0.353 | -0.282 | -1.34 (inactive) | -1.09 (inactive) | -2.61 (inactive) | -0.933 | -1.22 (inactive) | -0.142 | -0.233 | -0.0488 | -0.103
